SARS PLP yeast: qHTS of Yeast-based Assay for SARS-CoV PLP; S. cerevisiae expressing SARS-CoV PLpro, growth rescue; Potency, µM (doses to about 32.9 µM), without a hit: top-dose activity, positive = growth rescue, hits mostly activators; 330,000 compounds, 0.19% hits; AID 485353, 2010; also: potency is read from the fitted curve at half-maximal effect; 0% is about no effect; nearly all actives have a fitted effect of over 55% in size
Shiga toxin inh: A qHTS for Small Molecule Inhibitors of Shiga Toxin; Vero cells, Shiga toxin protein synthesis inhibition reporter; inhibition, % at 38.7 µM; 290,000 compounds, 9.2% hits; in the data active = inhibition mostly above about 28%, no sharp cut-off; inactive = mostly below about 43%; also: 0% is about no effect
Pf growth 96h: Primary qHTS for delayed death inhibitors of the malarial parasite plastid, 96 hour incubation; AID 504834, 2011; P. falciparum luciferase reporter growth, 96 h; 320,000 compounds, 6.9% hits; Potency, µM (top dose mostly 28.7 µM), for inactives: at the highest dose activity change, negative = inhibition, most hits filed as inhibitors; active = well fitted inhibition curve with a large enough effect; inconclusive = small, poorly fitted or top-dose-only effect, or another doubt; inactive = no such curve, though single readings can be large or run the other way; also: potency is read from the fitted curve at half-maximal effect; % is scaled to controls: 0 for no effect and ±100 for the full control effect
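Compounds incubated with erythrocytes infected by luciferase-expressing P. falciparum (2% hematocrit, 0.05% parasitemia final) for 96 hours, 37 C in 5% CO2. Growth inhibition scored as decreased luciferase luminescence.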
Cycloheximide cs: Cycloheximide Counterscreen for Small Molecule Inhibitors of Shiga Toxin. max response, %. 300,000 compounds, 12% hits. cell reporter, cycloheximide protein synthesis inhibition counterscreen; in the data active = max response mostly above about 13%, no sharp cut-off; inactive = mostly below about 14%; also: read at 38.3 µM for the half of the compounds with a filed dose; 0% is about no effect
Pf growth 48h: Primary qHTS for delayed death inhibitors of the malarial parasite plastid, 48 hour incubation; P. falciparum luciferase growth in erythrocytes, 48 h; Potency, µM (titrated, usually from 28.7 µM), inactives show top-dose activity change, negative = inhibition, most hits filed as inhibitors; 310,000 compounds, 5.9% hits; active = well fitted inhibition curve with a large enough effect; inconclusive = small, poorly fitted or top-dose-only effect, or another doubt; inactive = no such curve, though single readings can be large or run the other way; also: potency is read from the fitted curve at half-maximal effect; % is scaled to controls: 0 for no effect and ±100 for the full control effect
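Compounds are pin-transferred into medium, infected erythrocytes (2% hematocrit, 0.1% parasitemia final) are added, and plates sit one parasite generation at 37 C in 5% CO2. Detection reagent is then added and luminescence measured.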
NS1 inh: qHTS Assay for Inhibitors of Influenza NS1 Protein Function | Potency, µM (series often up to 46.1 µM), for the others: at the highest dose activity, positive = more growth | 270,000 compounds, 0.4% hits | AID 2326, 2010; also: potency is read from the fitted curve at half-maximal effect; actives are rising curves; nearly all actives have a fitted effect of over 50% in size
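S. cerevisiae expressing influenza A NS1, grown in glucose, washed, then diluted 1:100 into pH 6.0 -URA galactose medium with 23 nl compound. Growth recovery read as OD600; NS1-free strain serves as control.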
Numbers without * were called inactive; [ ] = remark or other dose. Most compounds without a hit are left out; they make up all but 21% or so of the library. Unless noted, calls follow the shape of the full dose curve.

Screening COc1cccc(NC(=O)n2nc(N)cc2-c2ccc(Cl)cc2)c1 returned SARS PLP yeast -1%, Shiga toxin inh 15, Pf growth 96h -112%, Cycloheximide cs 12, Pf growth 48h 18% and NS1 inh -4%.
For CC(=O)c1ccc(N/C=C\C(=O)c2ccc(C)cc2)cc1 the results were SARS PLP yeast 0%, Shiga toxin inh 112*, Pf growth 96h 31%, Cycloheximide cs 53*, Pf growth 48h 115% and NS1 inh -1%.
FC(F)(F)c1nc2ccccc2nc1N/N=C/c1c(Cl)cccc1Cl was read as SARS PLP yeast -1%, Shiga toxin inh -7, Pf growth 96h -8%, Cycloheximide cs -2, Pf growth 48h 9.3µM* and NS1 inh 2%.
CC(C)(C)c1ccc(S(=O)(=O)N2CCN(CC(=O)NC(=O)NC3CCCCC3)CC2)cc1 was read as SARS PLP yeast -1%, Pf growth 96h 2.9µM* and Pf growth 48h -21%.
CCNc1sc(C(=O)OCC)c(N)c1C#N was read as SARS PLP yeast -1%, Shiga toxin inh -9, Pf growth 96h 18%, Cycloheximide cs 5 and Pf growth 48h 12%.
CN(C)CCNC(=O)/C(=C/c1ccc(-c2cccc([N+](=O)[O-])c2)o1)NC(=O)c1ccccc1 was read as SARS PLP yeast 26%, Shiga toxin inh 1, Pf growth 96h inconclusive, Cycloheximide cs -2, Pf growth 48h 13µM* and NS1 inh 8%.
COC(=O)CNC(c1ccccc1)c1cc(Br)ccc1NC(=O)CNC(=O)OCc1ccccc1 (configuration not stated) was read as SARS PLP yeast -27%, Shiga toxin inh -7, Pf growth 96h inconclusive, Cycloheximide cs -1, Pf growth 48h inconclusive and NS1 inh -21%.
`CCOC(=O)c1ccc(NC(=S)NCCCN2CCCC2=O)cc1` gave SARS PLP yeast -1%, Shiga toxin inh -6, Pf growth 96h 2.6µM*, Cycloheximide cs 4, Pf growth 48h 44% and NS1 inh 6%.
`CC1CCCC(C)N1/N=C/C=C/c1ccccc1[N+](=O)[O-]` (configuration not stated) gave SARS PLP yeast -2%, Shiga toxin inh 69*, Pf growth 96h 20%, Cycloheximide cs 38* and Pf growth 48h 0%.
For O=C(Nc1ccc(F)cc1)C1CCCN(S(=O)(=O)c2ccc3[nH]c(=O)ccc3c2)C1 (configuration not stated) the results were SARS PLP yeast 2%, Shiga toxin inh 4, Pf growth 96h inconclusive, Cycloheximide cs -1, Pf growth 48h inconclusive and NS1 inh 9%.
Screening COc1ccccc1CC(=O)NCc1csc(-c2cccs2)n1 returned SARS PLP yeast 1%, Shiga toxin inh 68*, Pf growth 96h 95%, Cycloheximide cs 47*, Pf growth 48h 98% and NS1 inh -9%.
`O=C(c1ccco1)N(Cc1ccc2c(c1)OCO2)Cc1cc2cc3c(cc2[nH]c1=O)OCO3` gave SARS PLP yeast -1%, Shiga toxin inh 29, Pf growth 96h 12µM*, Cycloheximide cs -2, Pf growth 48h 45% and NS1 inh 2%.
Screening O=C(Oc1cccc2cccnc12)c1ccco1 returned SARS PLP yeast -57%, Shiga toxin inh 14, Pf growth 96h 1.3µM*, Cycloheximide cs -4, Pf growth 48h inconclusive and NS1 inh -5%.
Screening Cc1cc(=O)[nH]c(SCC(=O)Nc2ccc3c(c2)CCC3)c1C#N returned SARS PLP yeast -16%, Pf growth 96h 0% and Pf growth 48h -3%.
For Cc1cccn2c(=O)nc(SCC(=O)NC3CCCC3)nc12 the results were SARS PLP yeast 1%, Pf growth 96h 6% and Pf growth 48h 2%.
C=CCn1c(-c2cccc(OC)c2)n[nH]c1=S was read as SARS PLP yeast 13%, Shiga toxin inh -11, Pf growth 96h 40%, Cycloheximide cs -1, Pf growth 48h 2% and NS1 inh -3%.
Screening S=C(c1ccc(Br)cc1)N1CCCC1 returned SARS PLP yeast 0%, Shiga toxin inh -3, Pf growth 96h 4%, Cycloheximide cs -1, Pf growth 48h -4% and NS1 inh 10%.
For c1cc(-c2nc3cc(Oc4ccc5oc(-c6ccncc6)nc5c4)ccc3o2)ccn1 the results were NS1 inh -1%.
Screening COc1ccc(N(C)S(=O)(=O)c2ccc(Cl)c(C(=O)NNC(=O)c3ccccc3O)c2)cc1 returned SARS PLP yeast 1%, Pf growth 96h 38% and Pf growth 48h -1%.
For O=C(Nc1ccc(Br)cc1)C1CCCN1S(=O)(=O)c1cccs1 (configuration not stated) the results were SARS PLP yeast -5%, Shiga toxin inh 3, Pf growth 96h 3.7µM*, Cycloheximide cs -4 and NS1 inh -32%.
`CCc1nc2ccccc2c(C(=O)Nc2cccc(C)c2)c1C` gave SARS PLP yeast -1%, Shiga toxin inh 10, Pf growth 96h inconclusive, Cycloheximide cs -2, Pf growth 48h inconclusive and NS1 inh 7%.
CN1/C(=C\C(=O)Nc2cccnc2)c2ccccc2CC1(C)C was read as SARS PLP yeast 6%, Shiga toxin inh 1, Pf growth 96h 5.9µM*, Cycloheximide cs -3, Pf growth 48h inconclusive and NS1 inh 5%.
For COc1ccc(C(C(=O)NC2CCCC2)N(C(=O)c2ccoc2C)c2cc(C)cc(C)c2)cc1 (configuration not stated) the results were SARS PLP yeast 1%, Shiga toxin inh -14, Pf growth 96h inconclusive, Cycloheximide cs 1, Pf growth 48h -5% and NS1 inh -15%.
COc1ccc(C(=O)OCC[N+]2(C)CCCCC2)cc1 was read as SARS PLP yeast -2%, Shiga toxin inh 107*, Pf growth 96h 7%, Cycloheximide cs 44* and Pf growth 48h 20%.
CNC(=O)Oc1ccc2c(c1)C(=O)c1ccccc1CO2 was read as SARS PLP yeast -22%, Shiga toxin inh 62, Pf growth 96h 47%, Cycloheximide cs 16* and NS1 inh -93%.
Screening CSc1ccc(CNC(=O)C2Cc3cc(S(=O)(=O)N4CCCCC4)ccc3N2C(C)=O)cc1 (configuration not stated) returned Shiga toxin inh 13, Pf growth 96h 15µM*, Cycloheximide cs 6, Pf growth 48h -22% and NS1 inh -22%.
Screening COc1cc(C(=O)Oc2cc(C)cc(C)c2)cc(OC)c1OC returned SARS PLP yeast 26%, Shiga toxin inh -2, Pf growth 96h -15%, Cycloheximide cs 1, Pf growth 48h 15µM* and NS1 inh 5%.
